Source: PubChem BioAssay
Calls of active or inactive are those of the source.

Columns and labels:
[1] = binders of probe aFSTL3 on microarray, primary screen, stem cell growth factor project, biochemical, small-molecule microarray, fluorescence 635/667 (AID 1064); settings: higher = more signal;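 also: measures binding of the biotinylated anti-FSTL3 antibody to printed compounds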
[2] = binders from COS7 lysate, DM2A8 probe, primary screen, torsin A project, cell lysate, small-molecule microarray, fluorescence 635/667 (AID 1065); settings: higher = more signal, COS7 lysate expressing mutant human TOR1A
[3] = binders of probe aFGF2 on microarray, primary screen, stem cell growth factor project, biochemical, small-molecule microarray, fluorescence 635/667 (AID 1067); settings: higher = more signal;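 also: measures binding of biotinylated aFGF2 protein to printed compounds on slides; z-score merges feature fluorescence and signal-to-noise across triplicate slides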
[4] = binders of probe aFGF10 on microarray, primary screen, stem cell growth factor project, biochemical, small-molecule microarray, fluorescence 635/667 (AID 1071); settings: higher = more signal;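 also: score merges 667 nm spot intensity and signal to noise from triplicate slides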
[5] = biological target: Neurogenic locus notch homolog protein 2 (Homo sapiens) (UniProt Q04721); assay: Notch2 binders on small-molecule microarrays, primary screen, biochemical, small-molecule microarray, 635 nm fluorescence, stem cell growth factors (AID 1073); settings: Notch2 binding, higher = more signal
Chain of Neurogenic locus notch homolog protein 2 (Homo sapiens) (Q04721 whole entry, looked up, canonical isoform): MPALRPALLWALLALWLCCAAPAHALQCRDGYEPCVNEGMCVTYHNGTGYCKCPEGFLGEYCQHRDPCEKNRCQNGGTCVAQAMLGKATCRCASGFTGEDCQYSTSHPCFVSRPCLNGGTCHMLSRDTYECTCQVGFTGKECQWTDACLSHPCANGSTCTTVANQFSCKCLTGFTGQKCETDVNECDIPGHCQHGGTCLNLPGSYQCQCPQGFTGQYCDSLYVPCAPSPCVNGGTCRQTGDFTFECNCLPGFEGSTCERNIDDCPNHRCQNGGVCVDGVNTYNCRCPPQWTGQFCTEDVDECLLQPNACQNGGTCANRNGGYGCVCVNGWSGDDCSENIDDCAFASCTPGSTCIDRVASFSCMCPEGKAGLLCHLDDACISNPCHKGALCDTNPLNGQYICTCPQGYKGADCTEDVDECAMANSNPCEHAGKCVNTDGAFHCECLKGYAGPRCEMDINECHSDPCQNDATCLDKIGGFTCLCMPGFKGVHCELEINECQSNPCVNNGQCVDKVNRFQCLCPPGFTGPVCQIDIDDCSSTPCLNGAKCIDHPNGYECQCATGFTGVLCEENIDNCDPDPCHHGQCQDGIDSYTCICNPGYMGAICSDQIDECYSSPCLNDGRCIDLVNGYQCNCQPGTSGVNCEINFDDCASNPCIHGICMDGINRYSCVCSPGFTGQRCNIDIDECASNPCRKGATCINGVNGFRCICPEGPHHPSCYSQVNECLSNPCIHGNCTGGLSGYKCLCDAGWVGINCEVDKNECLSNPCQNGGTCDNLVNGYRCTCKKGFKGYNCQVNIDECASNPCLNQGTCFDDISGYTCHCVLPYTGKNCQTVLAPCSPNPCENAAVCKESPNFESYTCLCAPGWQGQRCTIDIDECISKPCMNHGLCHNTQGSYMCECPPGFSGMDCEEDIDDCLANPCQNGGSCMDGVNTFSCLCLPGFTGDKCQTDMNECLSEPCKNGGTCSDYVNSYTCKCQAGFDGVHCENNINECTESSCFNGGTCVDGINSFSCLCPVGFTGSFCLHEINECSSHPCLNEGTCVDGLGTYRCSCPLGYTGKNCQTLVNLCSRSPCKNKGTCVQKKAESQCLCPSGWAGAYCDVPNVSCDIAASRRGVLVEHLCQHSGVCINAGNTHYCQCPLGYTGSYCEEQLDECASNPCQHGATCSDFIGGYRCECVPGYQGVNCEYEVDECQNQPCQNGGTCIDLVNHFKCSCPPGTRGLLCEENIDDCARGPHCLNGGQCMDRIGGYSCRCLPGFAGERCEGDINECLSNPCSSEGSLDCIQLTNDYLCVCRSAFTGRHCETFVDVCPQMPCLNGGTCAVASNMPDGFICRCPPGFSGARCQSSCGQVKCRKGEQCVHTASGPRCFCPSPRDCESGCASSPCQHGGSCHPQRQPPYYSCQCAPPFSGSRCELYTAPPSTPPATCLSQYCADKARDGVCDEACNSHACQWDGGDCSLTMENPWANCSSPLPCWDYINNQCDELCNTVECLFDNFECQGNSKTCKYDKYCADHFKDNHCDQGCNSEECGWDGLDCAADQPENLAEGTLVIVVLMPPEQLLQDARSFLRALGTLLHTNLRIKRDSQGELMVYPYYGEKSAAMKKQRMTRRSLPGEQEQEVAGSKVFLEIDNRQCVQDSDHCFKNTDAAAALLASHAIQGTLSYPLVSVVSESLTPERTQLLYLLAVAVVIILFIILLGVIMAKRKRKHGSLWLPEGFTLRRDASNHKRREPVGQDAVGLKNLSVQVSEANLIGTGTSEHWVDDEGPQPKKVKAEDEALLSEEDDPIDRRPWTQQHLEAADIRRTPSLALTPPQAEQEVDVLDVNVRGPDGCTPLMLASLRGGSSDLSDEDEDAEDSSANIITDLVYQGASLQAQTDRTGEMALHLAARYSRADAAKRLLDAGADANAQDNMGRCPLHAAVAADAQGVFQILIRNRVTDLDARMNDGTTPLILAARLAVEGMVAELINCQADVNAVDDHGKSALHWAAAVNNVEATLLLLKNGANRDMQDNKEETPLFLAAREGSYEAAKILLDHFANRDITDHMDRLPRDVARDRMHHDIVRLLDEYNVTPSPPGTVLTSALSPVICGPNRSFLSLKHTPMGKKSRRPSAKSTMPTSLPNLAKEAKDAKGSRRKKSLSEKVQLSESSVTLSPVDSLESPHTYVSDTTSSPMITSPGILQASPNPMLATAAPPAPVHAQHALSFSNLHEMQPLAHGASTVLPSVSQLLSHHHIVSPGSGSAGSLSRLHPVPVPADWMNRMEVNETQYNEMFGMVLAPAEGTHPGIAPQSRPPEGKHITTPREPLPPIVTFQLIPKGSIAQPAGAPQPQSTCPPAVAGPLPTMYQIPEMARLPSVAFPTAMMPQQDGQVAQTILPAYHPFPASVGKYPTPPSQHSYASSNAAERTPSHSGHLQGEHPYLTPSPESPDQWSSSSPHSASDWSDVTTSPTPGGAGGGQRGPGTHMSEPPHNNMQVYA

[6] = biological target: Pro-neuregulin-1, membrane-bound isoform (Homo sapiens) (UniProt Q02297); assay: NRG1 binders on small-molecule microarrays, primary screen, psychiatric disease protein project, biochemical, small-molecule microarray, fluorescence 635/667 (AID 1075); settings: NRG1 binding, 635 nm fluorescence, higher = more signal;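 also: score combines 667 nm spot fluorescence with signal to noise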
[7] = tested on: Neuregulin-1 EGF-like domain; assay: binders of neuregulin-1 EGF-like domain, primary screen, biochemical, small-molecule microarray, 635 nm fluorescence (AID 1081); settings: small-molecule microarray binding, higher = more signal;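 also: binding of the protein to compounds printed on small-molecule microarray slides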
[8] = FRG1 promoter luciferase signal modulators, primary screen, FRG1 inhibition for FSHD, cell-based, C2C12 myotubes, firefly/Renilla luciferase, luminescence (AID 1084); settings: higher = more signal, called active from +8 up or from −8 down
[9] = binders of probe aFST on microarray, primary screen, stem cell growth factor project, biochemical, small-molecule microarray, fluorescence 635/667 (AID 1086); settings: higher = more signal;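 also: score merges 667 nm fluorescence with signal-to-noise of each printed compound spot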
[10] = binders of probe aHhip on microarray, primary screen, stem cell growth factor project, biochemical, small-molecule microarray, fluorescence 635/667 (AID 1087); settings: higher = more signal;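 also: score merges spot fluorescence at 667nm with spot signal to noise ratio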
[11] = tested on: PRMT1 (protein arginine N-methyltransferase 1); assay: PRMT1 binders on small-molecule microarrays, primary screen, biochemical, small-molecule microarray, 635 nm fluorescence (AID 1088); settings: small-molecule microarray binding, higher = more signal;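 also: binding of Prmt1 protein to compounds spotted on small-molecule microarray slides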
[12] = yeast growth modulation, basal conditions, primary screen, YJM789 clinical isolate, OD600, 24 h (AID 1089);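 also: growth of clinical yeast isolate S. cerevisiae YJM 789 seeded 1000 cells per well; test concentration not given here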; settings: S. cerevisiae YJM789 growth, higher = more signal, called active from +8 up or from −8 down
[13] = fission yeast growth modulation, primary screen, strain 972, OD600, 24 h, no modulator (AID 1090);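 also: basal condition with compound alone and no growth modifier present; test concentration not given here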; settings: S. pombe 972 growth, higher = more signal, called active from +8 up or from −8 down
[14] = S. cerevisiae growth modulation with rapamycin, primary screen, strain BY4716, OD600, 96 h (AID 1091); settings: higher = more signal, called active from +8 up or from −8 down; also: test concentration not given here
[15] = biological target: Torsin-1A-interacting protein 2 (Homo sapiens) (UniProt Q8NFQ8); assay: LULL1 binders on small-molecule microarray, primary screen, cell lysate, human LULL1 lysate, 635/667 nm fluorescence (AID 1092); settings: hLULL1 lysate binding, 635 nm fluorescence, higher = more signal;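 also: probe is lysate of COS7 cells overexpressing human LULL1; score merges per-feature 667 nm fluorescence with signal-to-noise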
[16] = E. coli growth modulation, two-sided OD650, primary screen, E. coli filamentation project, strain DRC41, 24 h (AID 1093); settings: OD650, 24 h, higher = more signal, called active from +8 up or from −8 down;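 also: MC1000 strain lacking acrAB efflux and sulA so SOS filamentation is blocked; test concentration not given here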
[17] = small-molecule microarray binders of probe aLefty2, primary screen, biochemical, biotinylated probe, 635/667 nm fluorescence (AID 1094); settings: higher = more signal;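 also: score merges spot fluorescence near 667 nm with spot signal-to-noise ratio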
[18] = tested on: Noggin (protein binding on small-molecule microarray); assay: Noggin binders on small-molecule microarray, primary screen, biochemical, 635/667 nm fluorescence (AID 1095); settings: 635 nm fluorescence, higher = more signal;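 also: score merges 667 nm feature fluorescence with signal to noise over triplicate slides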
[19] = biological target: Neurogenic locus notch homolog protein 3 (Homo sapiens) (UniProt Q9UM47); assay: NOTCH3 binders on small-molecule microarray, primary screen, biochemical, 635/667 nm fluorescence (AID 1096); settings: NOTCH3 binding, 635 nm fluorescence, higher = more signal
Chain of Neurogenic locus notch homolog protein 3 (Homo sapiens) (Q9UM47 whole entry, looked up): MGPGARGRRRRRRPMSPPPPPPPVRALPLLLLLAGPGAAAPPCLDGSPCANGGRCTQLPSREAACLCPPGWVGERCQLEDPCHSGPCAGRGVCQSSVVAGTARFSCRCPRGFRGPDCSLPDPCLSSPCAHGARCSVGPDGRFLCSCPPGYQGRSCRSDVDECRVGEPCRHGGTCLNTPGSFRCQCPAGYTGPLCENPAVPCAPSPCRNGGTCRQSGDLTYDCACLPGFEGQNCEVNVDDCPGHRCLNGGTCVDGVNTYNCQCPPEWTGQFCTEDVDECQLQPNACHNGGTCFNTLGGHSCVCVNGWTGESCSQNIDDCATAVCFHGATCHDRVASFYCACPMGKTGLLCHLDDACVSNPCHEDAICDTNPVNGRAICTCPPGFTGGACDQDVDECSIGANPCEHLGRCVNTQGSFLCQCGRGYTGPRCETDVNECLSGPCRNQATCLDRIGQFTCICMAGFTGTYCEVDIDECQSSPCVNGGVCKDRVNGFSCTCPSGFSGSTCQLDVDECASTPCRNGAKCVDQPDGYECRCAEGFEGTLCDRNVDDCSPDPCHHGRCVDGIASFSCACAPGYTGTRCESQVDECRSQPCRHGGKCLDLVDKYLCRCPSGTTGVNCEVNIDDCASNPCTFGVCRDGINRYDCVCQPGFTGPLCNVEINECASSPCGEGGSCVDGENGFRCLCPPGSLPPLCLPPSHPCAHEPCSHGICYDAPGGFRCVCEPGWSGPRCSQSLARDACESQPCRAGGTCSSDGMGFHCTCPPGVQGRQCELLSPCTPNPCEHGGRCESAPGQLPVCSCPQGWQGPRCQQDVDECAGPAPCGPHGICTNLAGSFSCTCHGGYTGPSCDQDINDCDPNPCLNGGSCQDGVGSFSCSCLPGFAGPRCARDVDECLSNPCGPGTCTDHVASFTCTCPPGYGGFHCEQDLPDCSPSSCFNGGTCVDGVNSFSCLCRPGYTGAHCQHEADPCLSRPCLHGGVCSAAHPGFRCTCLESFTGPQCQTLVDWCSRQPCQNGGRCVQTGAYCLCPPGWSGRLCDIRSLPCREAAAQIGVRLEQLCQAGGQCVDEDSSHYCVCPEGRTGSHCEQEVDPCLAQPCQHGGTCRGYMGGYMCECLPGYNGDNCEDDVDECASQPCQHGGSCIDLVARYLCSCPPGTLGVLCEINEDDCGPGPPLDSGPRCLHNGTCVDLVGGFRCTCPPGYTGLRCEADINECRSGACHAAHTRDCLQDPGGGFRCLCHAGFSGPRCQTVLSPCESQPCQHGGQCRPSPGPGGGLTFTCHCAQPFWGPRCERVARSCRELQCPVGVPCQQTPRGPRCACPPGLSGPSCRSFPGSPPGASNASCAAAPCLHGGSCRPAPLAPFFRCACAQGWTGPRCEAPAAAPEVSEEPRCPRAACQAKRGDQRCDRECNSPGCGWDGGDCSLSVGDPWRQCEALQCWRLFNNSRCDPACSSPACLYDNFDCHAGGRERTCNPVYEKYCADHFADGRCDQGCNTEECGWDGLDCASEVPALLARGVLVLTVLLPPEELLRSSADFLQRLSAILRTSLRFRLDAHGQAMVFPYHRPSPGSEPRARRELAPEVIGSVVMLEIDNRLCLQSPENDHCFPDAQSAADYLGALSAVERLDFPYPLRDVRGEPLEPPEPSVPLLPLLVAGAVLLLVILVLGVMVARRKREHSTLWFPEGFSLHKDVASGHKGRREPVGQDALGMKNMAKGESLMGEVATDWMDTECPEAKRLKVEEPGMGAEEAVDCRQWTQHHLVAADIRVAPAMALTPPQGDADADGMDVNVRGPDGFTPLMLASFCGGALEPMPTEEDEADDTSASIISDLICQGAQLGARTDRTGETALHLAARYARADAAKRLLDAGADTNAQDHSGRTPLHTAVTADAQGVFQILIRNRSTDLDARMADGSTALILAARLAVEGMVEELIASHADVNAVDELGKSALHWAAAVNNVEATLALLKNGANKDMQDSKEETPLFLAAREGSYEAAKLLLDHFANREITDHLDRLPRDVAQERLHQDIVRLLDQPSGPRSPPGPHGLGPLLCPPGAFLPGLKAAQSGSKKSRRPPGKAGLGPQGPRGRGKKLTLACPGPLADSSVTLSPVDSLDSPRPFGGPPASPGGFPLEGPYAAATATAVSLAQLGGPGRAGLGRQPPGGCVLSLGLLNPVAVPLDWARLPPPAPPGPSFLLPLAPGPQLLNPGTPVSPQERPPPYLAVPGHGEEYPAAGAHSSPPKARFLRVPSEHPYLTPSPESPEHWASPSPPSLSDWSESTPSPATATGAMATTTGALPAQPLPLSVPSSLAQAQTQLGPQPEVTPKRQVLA

[20] = small-molecule microarray binders of probe aEGFR, primary screen, biochemical, biotinylated probe, 635/667 nm fluorescence (AID 1097); settings: higher = more signal;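 also: probe is a biotinylated anti-EGFR antibody binding compounds printed on slides; score combines fluorescence near 667 nm and signal to noise of each spot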

SMILES: C=CC[C@@]1(C(=O)NCc2ccccc2)N=C(c2ccc(OCCCO)cc2)O[C@@H]1c1ccccc1N=[N+]=[N-]
- composite z-score [1]: 0.127
- composite z-score [2]: 0.852
- composite z-score [3]: 0.071
- composite z-score [4]: 0.942
- composite z-score [5]: 1.44
- composite z-score [6]: 1.74
- composite z-score [7]: 1.27
- z-score [8]: 0.206 (inactive)
- composite z-score [9]: 1.31
- composite z-score [10]: 0.111
- composite z-score [11]: 1.54
- z-score [12]: 0.158 (inactive)
- z-score [13]: 0.178 (inactive)
- z-score [14]: 2.21 (inactive)
- composite z-score [15]: 3.55
- z-score [16]: 0.266 (inactive)
- composite z-score [17]: 0.252
- composite z-score [18]: 0.8
- composite z-score [19]: 1.09
- composite z-score [20]: 0.006

SMILES: C=C(COC)/C(=C/C[C@@H](OC(C)=O)c1ccc(CO)o1)c1cnc2ccccc2c1
- composite z-score [1]: -0.258
- composite z-score [2]: 0.434
- composite z-score [3]: 0.0472
- composite z-score [4]: 1.11
- composite z-score [5]: 1.65
- composite z-score [6]: 1.02
- composite z-score [7]: 1.04
- z-score [8]: 0.527 (inactive)
- composite z-score [9]: 0.408
- composite z-score [10]: 0.364
- composite z-score [11]: 1.54
- z-score [12]: 1.17 (inactive)
- z-score [13]: -0.721 (inactive)
- z-score [14]: 0.951 (inactive)
- composite z-score [15]: 0.612
- z-score [16]: 1.27 (inactive)
- composite z-score [17]: 0.0624
- composite z-score [18]: 1.72
- composite z-score [19]: 1.04
- composite z-score [20]: 0.0821

SMILES: C=CCNC(=O)[C@H]1[C@@H]2C(=O)O[C@@H](c3ccccc3)[C@@H](c3ccccc3)N2[C@@H](c2ccc(O)cc2)[C@]12C(=O)N(C(=O)OCCOC)c1ccc(C#CCNC(N)=O)cc12
- composite z-score [1]: -0.14
- composite z-score [2]: -0.019
- composite z-score [3]: -0.0996
- composite z-score [4]: 0.379
- composite z-score [5]: 0.729
- composite z-score [6]: 0.0037
- composite z-score [7]: 0.879
- z-score [8]: -0.226 (inactive)
- composite z-score [9]: 0.007
- composite z-score [10]: 0.0722
- composite z-score [11]: 1.42
- z-score [12]: 0.905 (inactive)
- z-score [13]: 0.311 (inactive)
- z-score [14]: 1.63 (inactive)
- composite z-score [15]: 0.922
- z-score [16]: -0.781 (inactive)
- composite z-score [17]: 0.136
- composite z-score [18]: 0.79
- composite z-score [19]: 0.924
- composite z-score [20]: 0.0821

SMILES: O=C(NCc1ccc(F)cc1)[C@H]1C[C@H]2C(=O)N[C@@H](Cc3ccccc3)C(=O)N2[C@H]1c1ccc(O)cc1
- composite z-score [1]: 1.12
- composite z-score [2]: 0.949
- composite z-score [3]: -0.185
- composite z-score [4]: -0.685
- composite z-score [5]: -0.878
- composite z-score [6]: -0.242
- composite z-score [7]: 1.2
- z-score [8]: 1.1 (inactive)
- composite z-score [9]: -0.823
- composite z-score [10]: -0.0645
- composite z-score [11]: 0.53
- z-score [12]: 0.839 (inactive)
- z-score [13]: 0.247 (inactive)
- z-score [14]: 2.14 (inactive)
- composite z-score [15]: 2.34
- z-score [16]: 0.675 (inactive)
- composite z-score [17]: -0.118
- composite z-score [18]: 0.223
- composite z-score [19]: -0.75
- composite z-score [20]: -0.268

SMILES: C=CCN1C(=O)[C@]2(O[C@H](CCO)[C@@H]([Si](C)(C)c3ccc(OC)cc3)[C@@H]2C)c2cc(N3CCCCC3=O)ccc21
- composite z-score [1]: -0.5
- composite z-score [2]: 0.897
- composite z-score [3]: -0.0291
- composite z-score [4]: 0.428
- composite z-score [5]: 1.15
- composite z-score [6]: 1.42
- composite z-score [7]: 1.24
- z-score [8]: -3.81 (inactive)
- composite z-score [9]: 0.645
- composite z-score [10]: -0.13
- composite z-score [11]: 1.54
- z-score [12]: -0.242 (inactive)
- z-score [13]: 0.413 (inactive)
- z-score [14]: 2.23 (inactive)
- composite z-score [15]: 2.37
- z-score [16]: 1.27 (inactive)
- composite z-score [17]: -0.106
- composite z-score [18]: 1.06
- composite z-score [19]: 1.14
- composite z-score [20]: 0.048

SMILES: CCCN1C(=O)[C@]2(CCS(=O)(=O)c3ccccc3)N=C(c3ccc(OCCCO)cc3)O[C@@H]2c2ccccc21
- composite z-score [1]: 0.375
- composite z-score [2]: -0.212
- composite z-score [3]: -0.0027
- composite z-score [4]: 0.572
- composite z-score [5]: 0.58
- composite z-score [6]: 1.28
- composite z-score [7]: 1.27
- z-score [8]: -0.775 (inactive)
- composite z-score [9]: 0.458
- composite z-score [10]: -0.0645
- composite z-score [11]: 1.54
- z-score [12]: -0.559 (inactive)
- z-score [13]: -0.0812 (inactive)
- z-score [14]: 2.82 (inactive)
- composite z-score [15]: 2.84
- z-score [16]: 1.97 (inactive)
- composite z-score [17]: 0.106
- composite z-score [18]: 0.866
- composite z-score [19]: 1.09
- composite z-score [20]: -0.0509

SMILES: O=C1C[C@]2(c3ccc([N+](=O)[O-])cc3)C(=O)N(CCN3CCOCC3)c3cc(CO)ccc3[C@H]2N1C1CCCCC1
- composite z-score [1]: 0.526
- composite z-score [2]: -0.808
- composite z-score [3]: -0.162
- composite z-score [4]: -0.212
- composite z-score [5]: -0.309
- composite z-score [6]: 1.37
- composite z-score [7]: -0.251
- z-score [8]: -1.88 (inactive)
- composite z-score [9]: 0.105
- composite z-score [10]: -0.121
- composite z-score [11]: 1.47
- z-score [12]: -0.87 (inactive)
- z-score [13]: 0.0365 (inactive)
- z-score [14]: -1.6 (inactive)
- composite z-score [15]: 1.1
- z-score [16]: 0.668 (inactive)
- composite z-score [17]: -0.0668
- composite z-score [18]: -0.283
- composite z-score [19]: -0.188
- composite z-score [20]: -0.112

SMILES: [N-]=[N+]=NCc1ccccc1[C@@H]1OC(c2ccc(OCCCO)cc2)=N[C@]1(CCS(=O)(=O)c1ccccc1)C(=O)NCCN1CCOCC1
- composite z-score [1]: 0.21
- composite z-score [2]: 0.631
- composite z-score [3]: 0.269
- composite z-score [4]: 0.918
- composite z-score [5]: 1.65
- composite z-score [6]: 1.99
- composite z-score [7]: 1.31
- z-score [8]: 1.97 (inactive)
- composite z-score [9]: 1.87
- composite z-score [10]: 0.156
- composite z-score [11]: 1.53
- z-score [12]: 0.36 (inactive)
- z-score [13]: 0.517 (inactive)
- z-score [14]: 0.766 (inactive)
- composite z-score [15]: 3.37
- z-score [16]: 0.283 (inactive)
- composite z-score [17]: 0.0542
- composite z-score [18]: 1.78
- composite z-score [19]: 1.04
- composite z-score [20]: 0.208

SMILES: COCCCN1C(=O)[C@@]2(Cc3ccccc31)c1ccccc1C(=O)N(Cc1ccccc1C(F)(F)F)[C@H]2c1ccc(CO)cc1
- composite z-score [1]: -0.774
- composite z-score [2]: 0.356
- composite z-score [3]: -0.123
- composite z-score [4]: -0.179
- composite z-score [5]: -0.16
- composite z-score [6]: -0.0485
- composite z-score [7]: 0.848
- z-score [8]: -0.0864 (inactive)
- composite z-score [9]: 0.222
- composite z-score [10]: -0.526
- composite z-score [11]: 0.979
- z-score [12]: 1.19 (inactive)
- z-score [13]: 0.339 (inactive)
- z-score [14]: -1.41 (inactive)
- composite z-score [15]: 2.51
- z-score [16]: -0.253 (inactive)
- composite z-score [17]: -0.143
- composite z-score [18]: 0.992
- composite z-score [19]: 0.627
- composite z-score [20]: -0.121

SMILES: CN1C(=O)[C@]2(Cc3ccccc3)N=C(c3ccc(OCCCO)cc3)O[C@@H]2c2ccccc21
- composite z-score [1]: 0.547
- composite z-score [2]: 0.758
- composite z-score [3]: -0.0333
- composite z-score [4]: 0.802
- composite z-score [5]: 0.826
- composite z-score [6]: 1.36
- composite z-score [7]: 1.35
- z-score [8]: -0.113 (inactive)
- composite z-score [9]: 0.265
- composite z-score [10]: 0.12
- composite z-score [11]: 1.55
- z-score [12]: -0.112 (inactive)
- z-score [13]: -3.36 (inactive)
- z-score [14]: 2.26 (inactive)
- composite z-score [15]: 3.14
- z-score [16]: -0.538 (inactive)
- composite z-score [17]: -0.0354
- composite z-score [18]: 1.34
- composite z-score [19]: 0.845
- composite z-score [20]: 0.0492
